# Laboratory results reported in PubChem BioAssay AID1814 (Broad Institute, 2009).
# Screen size: about 300,000 compounds; about 22,000 (7.3%) were called active. Not shown: some 2% with an inconclusive outcome. This excerpt belongs to a sample that is enriched for actives. Values without a mark were called inactive. Cut-off read from the data, not from the text of the source: active = activity score below about -60%; inconclusive = mostly about -28% to -61%; inactive = positive scores.
# Experiment: Activators via SNCA 5'UTR binding, MLPCN (AID 1814)
# Conditions: alpha-synuclein 5'UTR reporter, activators screen; hits give low values; tested at 7.5 µM
row,SMILES,activity score
1,CSC(=S)N/N=C/c1c[nH]c2ccccc12,-107% (active)
2,COc1ccc(-c2nc3cc([N+](=O)[O-])ccc3o2)cc1OC,-65.4% (active)
3,CC(C)(C)c1ccc(C(=O)NNC(=O)Cc2ccccc2)cc1,-84.3% (active)
4,O=C1c2ccccc2C(=O)N1CCOc1ccc(F)cc1,-91.2% (active)
5,C=CCSc1nnc(NC(=O)c2ccc(NC(C)=O)cc2)s1,-64.4% (active)
6,Cc1ccc(NC(=O)c2oc3ccccc3c2C)c([N+](=O)[O-])c1,-101% (active)
7,CC(C)c1ccc(Nc2ncccc2C#N)cc1,-111% (active)
8,COc1ccccc1-c1nnc(NC(=O)c2ccc3ncsc3c2)o1,-132% (active)
9,Cc1ccc(O)c(-c2cc(C(=O)NCc3ccccc3)[nH]n2)c1,-148% (active)
10,COc1ccc(NC(=O)c2c(C)oc3c2CCCC3)cc1,-64.6% (active)
11,CC(C)c1ccc(NC(=O)Cn2ncc3ccccc32)cc1,-178% (active)
12,COc1ccc(-c2csc(Nc3ccc(O)cc3)n2)cc1,-170% (active)
13,CCN(CC)c1ccc(C(=O)c2cnc(/N=C/N(C)C)s2)cc1,-64.1% (active)
14,O=C(Nc1ccc(Br)cn1)c1ccc([N+](=O)[O-])cc1Cl,-92.4% (active)
15,Fc1ccccc1COc1cccc2cccnc12,-134% (active)
16,O=[N+]([O-])c1cccc(Nc2c3ccccc3nc3ccccc23)c1,-124% (active)
17,O=c1c(-c2ccccc2)coc2cc(O)ccc12,-128% (active)
18,COc1ccc(C(=O)Nc2ccc3c(c2)OCO3)cc1OC,-100% (active)
19,COCCCNC(=S)NC(=O)c1ccccc1,-88.8% (active)
20,COc1cccc(-c2nn(-c3ccccc3)cc2/C=C(\C#N)C(=O)NCCCn2ccnc2)c1,-65.4% (active)
21,COc1ccc(C2=NN(C(C)=O)C(c3ccccc3)C2)cc1 (stereo not drawn),-63.9% (active)
22,COc1ccc2c(Cl)c(C(=O)NCc3ccco3)sc2c1,-164% (active)

row,SMILES,activity score
1,CC(C)(C)c1ccc(/C=C2\SC(=O)N=C2N)cc1,-78.7% (active)
2,CC(C)(C)c1ccc(/C=C/C(=O)Nc2ncccn2)cc1,-155% (active)
3,O=C(OCc1ccccc1F)c1ccc2c(c1)OCCO2,-210% (active)
4,CCNC(=O)N1CCNC(=O)C1CC(=O)Nc1ccc(C(=O)OCC)cc1 (stereo not drawn),-69.7% (active)
5,Cc1cc(Nc2ccc(Br)cc2)nc2ccccc12,-83.2% (active)
6,S=C(NCc1ccco1)Nc1ccc2c(c1)OCCO2,-105% (active)
7,Cc1ccnc(Nc2nc3ccccc3s2)n1,-81.3% (active)
8,COc1ccc2nc(SCc3ccccc3)nc(C)c2c1,-70.7% (active)
9,CCN1CCN(C(=O)CSc2ccc(C)cc2)CC1,-69.7% (active)
10,O=C(Nc1cccc(-c2nc3ccccc3[nH]2)c1)c1ccc(C(=O)Nc2cccc(-c3nc4ccccc4[nH]3)c2)cc1,-70.2% (active)
11,CC(C)(C)C(=O)Nc1ccc(-c2cn3cccnc3n2)cc1,-130% (active)
12,CCSc1nnc(-c2cc3c(s2)-c2ccccc2CC3)o1,-102% (active)
13,O=C(/C=C/c1ccco1)Nc1ccc(Oc2ccccc2)cc1,-217% (active)
14,CN1CCN(c2ccc(NC(=O)c3ccccc3)cc2)CC1,-102% (active)
15,Cc1cc(OCc2cc(C(=O)NCc3cc(C(C)C)no3)no2)cc(C)c1Cl,-135% (active)
16,COC(=O)c1ccc(CSc2ccc3nnc(-c4ccccc4)n3n2)o1,53.7%
17,CCOC(=O)c1cn[nH]c1NC(=S)Nc1ccccc1,-131% (active)
18,CSc1ccccc1NC(=O)c1cnc2sc(C)cn2c1=O,-129% (active)
19,COc1ccccc1-c1nnc(SCC(=O)N2CC(C)CC(C)C2)o1 (stereo not drawn),45.8%
20,CC(C)OC(=O)c1sc2nc3c(cc2c1N)C(=O)CCC3,-182% (active)
21,Cc1c(C(=O)NCC2CCCO2)sc2nc(-c3ccccc3)cn12 (stereo not drawn),-102% (active)
22,O=C(Cc1ccc(F)cc1)N/N=C/c1ccc2c(c1)OCO2,-93.4% (active)

row,SMILES,activity score
1,CCn1c(SCC(=O)Nc2cccc(F)c2)nnc1-c1cc2cc(Br)ccc2o1,-71.9% (active)
2,Cc1cc(C(=O)N/N=C\C(Br)=C\c2ccccc2)c(C)o1,-124% (active)
3,c1ccc(CN2CCC(N=C3NN=C(c4ccc5c(c4)OCCO5)CS3)CC2)cc1,-223% (active)
4,CC(=O)c1cc(C#N)c(SCC(=O)C(C)(C)C)nc1C,-148% (active)
5,Cc1cc(N/C=C\C(=O)c2ccc(Cl)c(Cl)c2)no1,-231% (active)
6,S=c1nc(C23CC4CC(CC(C4)C2)C3)nc2sccn12,-162% (active)
7,CCOc1ccc(C(=O)Nc2cccc(SC)c2)cc1,-168% (active)
8,Cc1ccoc1C(=O)Nc1cccc(Oc2ccccc2)c1,-137% (active)
9,c1ccc(CN=C2Nc3ccccc3CS2)nc1,-111% (active)
10,CCCCC(=O)Nc1nc(C)c(-c2csc(Nc3ccc(Cl)cc3)n2)s1,-62.8% (active)
11,Cc1ccc(-n2nc3cc(Cl)c(NC(=O)c4ccco4)cc3n2)cc1,-179% (active)
12,O=C(c1cc(-c2cccs2)on1)N1CCCCC1,-73.9% (active)
13,N/C(=N\OC(=O)CCC1CCCCC1)c1ccccn1,-180% (active)
14,O=C(Nc1ccccc1)Nc1nc2ccccc2s1,-64.8% (active)
15,Cc1cc(Br)ccc1NC(=S)NC1CCCC1,-66.7% (active)
16,O=C(Nc1cccc(Cl)c1)Nc1ccccc1NS(=O)(=O)c1cccs1,-81.4% (active)
17,Cc1cc2nc(SCCN3CCOCC3)[nH]c2cc1C,-115% (active)
18,CN(c1cccc(NC(=O)Nc2ccc(Cl)cc2)c1)S(C)(=O)=O,-112% (active)
19,COc1ccc2[nH]c3c(=O)n(Cc4ccco4)cnc3c2c1,-65.2% (active)
20,CNc1nc2c(C)cccn2c(=O)c1C=Nc1ccc(OC)cc1,-108% (active)
21,Cc1cc(C(=O)COC(=O)CNC(=O)c2ccc(F)cc2)c(C)n1Cc1ccco1,-113% (active)
22,Cc1ccc(OCCCC(=O)N2CCOCC2)c(C)c1,-75.1% (active)

row,SMILES,activity score
1,O=C(c1cc(COc2c(F)cccc2F)on1)N1CCSCC1,-165% (active)
2,CCSc1nsc(NC(=O)Nc2cccc(C(C)=O)c2)n1,-111% (active)
3,CCOc1ccc2c(c1)C(c1ccc(C)cc1)=NNC(c1ccc(C)cc1)=N2,-63.3% (active)
4,CSc1nsc(NC(=O)Nc2ccccc2)n1,-123% (active)
5,COc1cccc(/C(C)=N/Nc2ncc(Cl)cc2Cl)c1,-119% (active)
6,Cc1nn(-c2ccccc2)c(C)c1NC(=O)CCl,-101% (active)
7,Clc1ccccc1SCc1nc2ccccc2[nH]1,-90.6% (active)
8,O=[N+]([O-])c1ccccc1N/N=C1\CCc2ccccc21,-187% (active)
9,CC(C)n1cnc2c(Nc3cccc(Cl)c3)nc(N(CCO)CCCO)nc21,64.7%
10,CS(=O)(=O)N1CCc2nc(-c3ccccc3)sc2C1,-90.2% (active)
11,O=C(Nc1ccc(Cl)cc1)c1ccsn1,-143% (active)
12,Cc1ccc(-c2nn(-c3ccccc3)cc2/C=C2\SC(=S)N(CCCCCC(=O)O)C2=O)o1,-89.9% (active)
13,COc1ccc2c3c1O[C@H]1C[C@@H](O)C=C[C@@]31CCN(C)C2,62%
14,O=C(Nc1ccccc1F)c1ccc2c(c1)OCO2,-199% (active)
15,Nc1ccccc1SCc1cc([N+](=O)[O-])cc2c1OCOC2,-66.8% (active)
16,CC(=O)Nc1ccc(NC(=O)CN2CCCC(C)C2)c(Cl)c1 (stereo not drawn),-105% (active)
17,COc1ccc(NC(=O)c2cc(-c3ccc(C)cc3)on2)cc1,-154% (active)
18,COc1ccc(/C=N/OCc2ccccc2C#N)c(OC)c1,-182% (active)
19,COc1cccc(C(=O)Nc2ccc(NC(=O)c3ccco3)cn2)c1,-135% (active)
20,Cc1cc(C)c2nc(NC(=O)C3CCCO3)sc2c1 (stereo not drawn),-107% (active)
21,CC1(C)C2CC=C(/C=N/NC(=O)c3ccc(Cl)cc3)C1C2 (stereo not drawn),-63.4% (active)
22,O=C(COc1ccccc1)Nc1ccc(F)cc1,-69.2% (active)

row,SMILES,activity score
1,COc1ccc2nc(N3CCN(C(=O)c4ccc([N+](=O)[O-])o4)CC3)sc2c1,-160% (active)
2,COc1ccc(C2=NOC(COC(=O)c3ccc4ccccc4n3)C2)cc1 (stereo not drawn),-68.4% (active)
3,C=CCNC(=O)/C=C/c1ccc(C(C)C)cc1,-129% (active)
4,Cc1ccc(NC(=O)c2sc3nc(N)c(C#N)cc3c2N)cc1,-133% (active)
5,CN(C(=O)c1ccccn1)c1nnc(-c2ccccn2)s1,-110% (active)
6,Nc1c(C(=O)c2cccs2)sc2nsc(SCCN3CCCCC3)c12,-213% (active)
7,COC(=O)c1cn(CC(=O)NCc2cccs2)c2ccccc12,-111% (active)
8,COC(=O)c1ccc(/C=N/N2C(C)CCCC2C)cc1 (stereo not drawn),-172% (active)
9,O=C(Cn1cc(C(=O)c2cccs2)c2ccccc21)NCc1cccs1,-69.5% (active)
10,c1c2c(cc3sc(N4CCCCC4)nc13)OCCO2,107%
11,Cn1c(SCc2c(F)cccc2Cl)nnc1-c1cnccn1,-126% (active)
12,COc1cccc2[nH]c(C(=O)NCCc3ccccc3)cc12,-162% (active)
13,CCOC(=O)C1C(=O)C=C(c2ccc(OC)cc2)CC1c1ccco1 (stereo not drawn),-74.2% (active)
14,Cc1ccc(-n2nc3ccc(NC(=O)/C=C/c4ccco4)cc3n2)cc1C,-154% (active)
15,COc1cccc(NC(C)=[N+](C)CCNS(=O)(=O)c2ccc(Cl)cc2)c1,-156% (active)
16,Cc1ccc(N/N=C2\COC(C)(C)CC2=O)cc1,-141% (active)
17,CCN(CC)S(=O)(=O)c1ccc(-c2cn3ccc(C)cc3n2)cc1,-169% (active)
18,COc1cccc(NC(=S)C(C#N)=C2N(C)c3ccccc3N2C)c1,-86.1% (active)
19,O=C(OCc1ccc(-c2ccccc2)cc1)c1cccc(O)c1,-109% (active)
20,COc1ccc(NC(=O)/C(Cl)=C(/Cl)S(=O)Cc2ccc(C)cc2)cn1 (stereo not drawn),106%
